The text below walks through data of PubChem BioAssay (Tox21).

Values without a mark were called inactive. Inconclusive results are not listed. Activity calls are given as the source filed them. Unless noted, calls follow the shape of the dose curve; as a rule, active = well fitted curve in the direction sought with a large enough effect in the repeat runs; inconclusive = weak or mixed curves; inactive = no such curve, though single readings can be large; an effect the other way counts as inactive or inconclusive.

Assay [1] is described as follows: qHTS assay for small molecules that induce genotoxicity in human embryonic kidney cells expressing luciferase-tagged ATAD5 (AID 651632). Also: nearly all actives have a fitted effect of over 15% in size. In outline: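 Increased luciferase signal from ATAD5-tagged reporter cells indicates DNA-damage-driven ATAD5 induction. HEK293T cells are treated for 16 hr at 37C before detection with Amplite.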
Assay [2] can be described thus: qHTS assay for small molecule agonists of the p53 signaling pathway - cell viability (AID 651633; calls by dose curve; also: series mostly up to about 83 µM; nearly all actives have a fitted effect of over 30% in size). In outline: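 p53RE-bla cells were treated with compound for 16 hours at 37 C. Cytotoxicity was then measured as CellTiter-Glo luminescence after 30 min at room temperature.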
For orientation: In qHTS, concentration-response curves come from the screen itself.

A short description of assay [3]: qHTS assay for small molecules that induce genotoxicity in human embryonic kidney cells expressing luciferase-tagged ATAD5 - cell viability (AID 651634; calls by dose curve; also: nearly all actives have a fitted effect of over 25% in size). In a few lines: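 Cytotoxicity counterscreen in HEK293T cells bearing an ATAD5-luciferase reporter: live-cell protease activity measured by CellTiter-Fluor fluorescence after 15.5 hr compound exposure.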
Assay [4] is described as follows: qHTS assay for small molecule disruptors of the mitochondrial membrane potential - cell viability (AID 720634; calls by dose curve;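 also: human HepG2 liver cancer cells; series mostly up to about 83 µM; nearly all actives have a fitted effect of over 20% in size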). In a few lines: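 After overnight attachment at 37 C, HepG2 cells received compound or DMSO vehicle for 1 hr. Viability is then taken from ATP-driven luminescence following a 30 min room-temperature CellTiter-Glo step.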
A short description of assay [5]: qHTS assay to test for compound auto fluorescence at 590 nm (red) in HepG2 cells (AID 720674). In a few lines:
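Seeding: 2,000 HepG2 cells/well, MEM/10% FBS, overnight 37 C. Dosing: compound vs DMSO. Incubation: 1 hr, 37 C, 5% CO2. Read: fluorescence 540 ex/590 em, Rose Bengal sodium as red reference.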

Assay [6] can be described thus: qHTS assay to test for compound auto fluorescence at 535 nm (green) in HepG2 cells (AID 720675).
Assay [7] is described as follows: qHTS assay to test for compound auto fluorescence at 460 nm (blue) in HEK293 cells (AID 720678). In a few lines: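 HEK293 cells (2,000/well, medium with 10% dialyzed FBS) attached 4-5 hr, then exposed to compound overnight at 37C, 5% CO2. Blue fluorescence read at 405/460 nm, with triamterene as reference fluorophore.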
A short description of assay [8]: qHTS assay to test for compound auto fluorescence at 590 nm (red) in HEK293 cells (AID 720679). In a few lines: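 HEK293 cells (2,000/well, 10% dialyzed FBS) attached 4-5 hr, then dosed with compound or DMSO and incubated overnight at 37C, 5% CO2. Red fluorescence read at 540/590 nm, Rose Bengal sodium as reference fluorophore.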
A short description of assay [9]: qHTS assay for small molecule disruptors of the mitochondrial membrane potential (AID 720635). Also: potency is read from the fitted curve at half-maximal effect. In a few lines:
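HepG2 cells exposed to compound 1 hr at 37C, then Mito-MPS dye 30 min. Ratio read of aggregate (540/590 nm) versus monomer (490/535 nm) fluorescence.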

The nature of assay [10]: qHTS assay for small molecule agonists of the p53 signaling pathway (AID 651631; calls by dose curve; also: nearly all actives have a fitted effect of over 15% in size). In outline:
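Readout was fluorescence from the LiveBLAzer FRET substrate, applied for 2 h at room temperature after 16 h compound exposure at 37 °C. Cells were the p53RE-bla HCT-116 line, with beta-lactamase driven by p53 response elements.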
% is scaled to controls: 0 for no effect and ±100 for the full control effect.

For `OCCC(F)(F)C(F)(F)C(F)(F)C(F)(F)C(F)(F)C(F)(F)C(F)(F)C(F)(F)F`, the Potency entry in assay [1] and in [3] was “inactive” each time. In addition, the call in assay [2], in assay [4], in [5], in [6], in [7] and in assay [8] was inactive.
For the compound `CC1=C(C(=O)O)N2C(=O)[C@@H](NC(=O)[C@H](N)c3ccc(O)cc3)[C@H]2SC1`, the Potency result in assay [1], in assay [3] and in [9] was “inactive” in each case. Further, the outcome in assay [2] and in assay [4] was inactive. Moreover, in assay [5], the fluorescence, relative to Rose Bengal is 0.188% [at 18.6 µM]. Also, the fluorescence, % of fluorescein control in assay [6] was -0.0034% [at 18.6 µM]. Further, the fluorescence, % of triamterene in assay [7] is 0.187% [at 18.6 µM]. In assay [8], the fluorescence, % of fluorescent control is -0.165% [at 18.6 µM].
As for `CCC(CC)CO`, the Potency result in [1], in [3] and in [9] was “inactive” each time. Further, the outcome in [2], in [4], in assay [5], in [6], in [7] and in assay [8] was inactive.
As for `NCCN1CCOCC1`, the call in assay [10], in assay [2], in assay [4], in assay [5], in [6] and in assay [8] was inactive. In addition, the Potency entry in assay [3] and in assay [9] was “inactive” each time.
Turning to `NNc1nnc(NN)c2ccccc12`, the Potency result in [1] and in assay [3] was “inactive” throughout. The compound was classed as inactive in assay [2], in assay [4], in assay [5], in assay [6], in [7] and in assay [8].
For the compound `O=C(O)CCSSCCC(=O)O`, the Potency result in [1] and in [3] was “inactive” throughout. Besides, the outcome in assay [2], in [4], in assay [5], in assay [6], in [7] and in assay [8] was inactive.
With `C=C(C)C(=O)OCCOP(=O)(O)OCCOC(=O)C(=C)C`, the Potency result in assay [1], in [3] and in [9] was “inactive” in each case. Besides, the compound was called inactive in assay [2], in [4], in [5], in assay [6], in assay [7] and in assay [8].
Consider `C=C(C)C(=O)OCc1ccccc1`, for which the Potency entry in assay [1], in [3] and in assay [9] was “inactive” in each case. For the same compound, the call in assay [2], in assay [4], in [5], in [6], in assay [7] and in assay [8] was inactive.
As to `CC(CN)CC(C)(C)CCN` (configuration not stated), the Potency entry in assay [1], in assay [3] and in assay [9] was “inactive” throughout. Besides, the result in [2], in [4], in assay [5], in assay [6], in [7] and in assay [8] was inactive.
Take `CCN(C)C(=O)Oc1cccc([C@H](C)N(C)C)c1`: the Potency entry in [1] and in [3] was “inactive” throughout. The outcome in [2], in assay [4], in [5], in assay [6], in assay [7] and in [8] was inactive.
For the compound `CN(C)CCOCCO`, the Potency result in [1], in [3] and in assay [9] was “inactive” in each case. In addition, the compound was classed as inactive in assay [2], in assay [4], in assay [5], in assay [6], in [7] and in assay [8].
As to `CC(C)OC(=O)CCCCC(=O)OC(C)C`, the Potency result in [1] and in assay [3] was “inactive” each time. Besides, the call in assay [2], in [4], in [5], in [6], in assay [7] and in [8] was inactive. Besides, in [9], the Potency is 54.6 µM (active).
For the compound `CC(=O)N[C@@H](CCC(=O)O)C(=O)O`, the Potency entry in [1], in assay [3] and in assay [9] was “inactive” in each case. Further, the compound was classed as inactive in assay [2], in assay [4], in assay [5], in assay [6] and in [8].
Turning to `CC(CO)c1ccccc1` (configuration not stated), the Potency entry in [1], in assay [3] and in assay [9] was “inactive” throughout. Besides, the outcome in assay [2], in assay [4], in [5], in assay [6], in assay [7] and in assay [8] was inactive.
`CC(C)C(=O)OCCc1ccccc1`: the Potency result in assay [1] and in assay [3] was “inactive” throughout. In addition, the outcome in assay [2], in assay [4], in assay [5], in [6], in assay [7] and in assay [8] was inactive.
Take `On1nnc2ccccc21`: the result in assay [10], in assay [2], in assay [4], in assay [5], in assay [6] and in assay [8] was inactive. Further, the Potency entry in assay [9] was “inactive”.
Take `O=C(O)c1cc(Br)c(O)c(Br)c1`: the Potency result in assay [1], in assay [3] and in assay [9] was “inactive” each time. Further, the outcome in assay [2], in assay [4], in [5], in assay [6] and in [8] was inactive.
For the compound `C[Si](C)(C)C`, the Potency result in assay [1], in [3] and in [9] was “inactive” each time. In addition, the call in [2], in [4], in [5], in assay [6], in assay [7] and in assay [8] was inactive.
`N[C@@H](COP(=O)(O)O)C(=O)O`: the Potency entry in assay [1], in assay [3] and in [9] was “inactive” throughout. The compound was called inactive in assay [2], in [4], in assay [5], in [6], in assay [7] and in assay [8].
For `COc1ccc(OC)c(Cl)c1`, the Potency result in assay [1] and in assay [3] was “inactive” throughout. In addition, the compound was classed as inactive in [2], in assay [4], in assay [5], in assay [6], in [7] and in [8].
As for `BrCc1cccc(Oc2ccccc2)c1`, the Potency entry in [1] and in assay [3] was “inactive” in each case. Besides, the compound was called inactive in assay [2], in [4], in assay [5], in assay [6], in [7] and in assay [8].
